The results in this text go back to PubChem BioAssay (EPA / NIEHS).

Records with an inconclusive call do not appear. The source made the active and inactive calls. How the source made its calls, unless noted: active means hit-call score of the fitted dose curve at least 0.9, where 1 is the maximum; inconclusive means response in the unintended direction; inactive means score below 0.9.

Experiment [1] is described as follows: TOX21_p53_BLA_p2_viability: Viability Assessment in the Tox21 HCT-116 p53 Agonism Beta-lactamase Assay, Phase 2 (AID 2283591).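 Further: actives lower the ATP signal meaning cytotoxicity.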 In outline: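 HCT116 p53-bla cells, 4000/well, dosed after 5 h plating (217-fold dilution of DMSO stocks) and incubated 16 h at 37C. Viability taken as cellular ATP by CellTiter-Glo luminescence after 30 min RT; signal loss marks cytotoxicity.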

Experiment [2] in a line: TOX21_p53_BLA_p3_viability: Viability Assessment in the Tox21 HCT-116 p53 Agonism Beta-lactamase Assay, Phase 3 (AID 2283593).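 Further: cells exposed to compound for 16 h before reading.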 Put shortly: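 HCT116 cells, 4000/well, dosed 5 h after plating by pin transfer (217-fold dilution from DMSO stock) and incubated 16 h at 37C, 5% CO2. Viability read as ATP luminescence with CellTiter-Glo after 30 min at room temperature.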
For experiment [3], the target named is Cellular tumor antigen p53 (Homo sapiens) (UniProt P04637). Put plainly: TOX21_p53_BLA_p5_ratio: Tox21 HCT-116 p53 Agonism Beta-lactamase Assay, Ratio, Phase 5 (AID 2283599). Put shortly:
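HCT-116 p53-bla cells (4000/well) plated 5 h, dosed with compound (217-fold DMSO dilution) for 16 h at 37 C; CCF4-AM substrate 2 h at room temperature. Activity is the 460/530 nm emission ratio (405 nm excitation), fitted in gain-of-signal direction versus DMSO.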

Experiment [4] can be described thus: TOX21_p53_BLA_p4_viability: Viability Assessment in the Tox21 HCT-116 p53 Agonism Beta-lactamase Assay, Phase 4 (AID 2283597).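 Further: hits lower the luminescence signal meaning cytotoxicity.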 Put shortly: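 ATP content by CellTiter-Glo luminescence, 30 min RT, read after the beta-lactamase ratio step. Cells: HCT116, 4000/well, compound added after 5 h, exposure 16 h at 37C. Signal loss = reduced viability.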
The target of experiment [5] is Cellular tumor antigen p53 (Homo sapiens) (UniProt P04637). Put plainly: TOX21_p53_BLA_p4_ratio: Tox21 HCT-116 p53 Agonism Beta-lactamase Assay, Ratio, Phase 4 (AID 2283601). In outline:
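HCT-116 p53 beta-lactamase reporter cells (4000/well) preincubated 5 h, then compound (217-fold dilution of DMSO stock) for 16 h at 37C. CCF4-AM substrate added 2 h at room temperature; 460/530 nm emission ratio fitted upward versus DMSO.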

The nature of experiment [6]: TOX21_p53_BLA_p5_viability: Viability Assessment in the Tox21 HCT-116 p53 Agonism Beta-lactamase Assay, Phase 5 (AID 2283600). In outline:
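ATP luminescence (CellTiter-Glo, 30 min, RT) served as the viability read-out, with loss of signal indicating cytotoxicity. Compounds in DMSO were pinned at a 217-fold dilution onto 4000 cells/well and incubated 16 h, 37C.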

Experiment [7] addresses Cellular tumor antigen p53 (Homo sapiens) (UniProt P04637). Put plainly: TOX21_p53_BLA_p3_ratio: Tox21 HCT-116 p53 Agonism Beta-lactamase Assay, Ratio, Phase 3 (AID 2283596). In outline: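 Cells were seeded at 4000/well, rested 5 h at 37C, then dosed with DMSO compound solutions (217-fold dilution) for 16 h. CCF4-AM substrate was loaded for 2 h at room temperature, and the 460/530 nm emission ratio was fitted for gain of signal versus DMSO.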

The nature of experiment [8]: CCTE_Harrill_HTTr_Viability_MCF7: CCTE's 6-hour Cell Viability Assessment for the High-Throughput Transcriptomics (HTTr) Platform, in MCF-7 cells cultured in DMEM + 10% fetal bovine serum, Harrill Lab (AID 2284010; active means hit-call score of the fitted dose curve at least 0.9, where 1 is the maximum; inactive means score below 0.9). Put shortly:
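PI exclusion, high-content imaging; 8-pt dilution series, 6 h exposure; bidirectional fit vs DMSO (neg. ctrl/baseline); gain of signal = loss of membrane integrity.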

A short description of experiment [9]: CCTE_Harrill_HTTr_Apoptosis_MCF7: CCTE's 6-hour Apoptosis Assessment for the High-Throughput Transcriptomics (HTTr) Platform, in MCF-7 cells cultured in DMEM + 10% fetal bovine serum, Harrill Lab (AID 2284011; active means hit-call score of the fitted dose curve at least 0.9, where 1 is the maximum; inactive means score below 0.9). In outline:
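Read-out: CellEvent Caspase 3/7 Green signal by high content imaging, gain-of-signal indicating apoptosis. MCF-7 cells, DMEM + 10% FBS, eight-point dilution series, 6 h exposure. Curves fitted bidirectionally relative to DMSO negative control.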

Experiment [10] has as its target Cellular tumor antigen p53 (Homo sapiens) (UniProt P04637). Put plainly: TOX21_p53_BLA_p2_ratio: Tox21 HCT-116 p53 Agonism Beta-lactamase Assay, Ratio, Phase 2 (AID 2283592). In outline:
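Readout: blue/green (460/530 nm) FRET emission ratio after 2 h CCF4-AM loading at room temperature, excitation 405 nm. HCT116 p53 bla cells, 16 h compound exposure at 37C, 5% CO2; agonist direction fitted against DMSO baseline.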

Cellular tumor antigen p53 (Homo sapiens), sequence (P04637 whole entry, looked up): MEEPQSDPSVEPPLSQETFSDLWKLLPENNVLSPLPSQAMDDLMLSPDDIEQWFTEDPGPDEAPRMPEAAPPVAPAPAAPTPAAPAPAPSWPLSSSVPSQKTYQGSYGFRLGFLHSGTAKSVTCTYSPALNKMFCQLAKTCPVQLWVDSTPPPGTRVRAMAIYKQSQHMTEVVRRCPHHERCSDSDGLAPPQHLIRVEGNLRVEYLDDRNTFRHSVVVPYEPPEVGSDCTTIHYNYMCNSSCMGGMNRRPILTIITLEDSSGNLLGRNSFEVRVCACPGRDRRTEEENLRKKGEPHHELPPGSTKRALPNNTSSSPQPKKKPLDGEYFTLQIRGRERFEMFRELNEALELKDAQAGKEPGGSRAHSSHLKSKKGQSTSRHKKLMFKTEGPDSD

With `C[C@H]1O[C@H](OC2[C@@H](O)[C@@H](O)C(O)[C@H](O)[C@H]2O)[C@@H](N)C[C@@H]1N=C(N)C(=O)O` (some centres undefined), the outcome in experiment [1], in experiment [2] and in experiment [3] was inactive.

Consider `O=C(Cl)/C=C/C(=O)Cl`, for which the call in experiment [1], in [2], in experiment [4], in [3] and in [5] was inactive.

With `CCCOC(=O)Cc1ccc(OCC(=O)N(CC)CC)c(OC)c1`, the outcome in [1], in [2], in experiment [4] and in experiment [5] was inactive.

For the molecule `CC(C)CCCCCOC(=O)c1ccccc1C(=O)OCCCCCC(C)C`, the outcome in experiment [1], in experiment [2], in experiment [4] and in experiment [5] was inactive.

For the molecule `O=[N+]([O-])c1ccc(Cl)c(Cl)c1Cl`, the molecule was called inactive in [1], in experiment [2], in experiment [3] and in experiment [6].

Turning to `COC(=O)c1ccc(CBr)cc1`, the molecule was called inactive in [1], in experiment [2], in experiment [4], in experiment [6] and in [5].

With `C=CC[C@]1(O)CC[C@H]2[C@@H]3CCC4=CCCC[C@@H]4[C@H]3CC[C@@]21C`, the call in experiment [1], in experiment [2], in experiment [4] and in experiment [6] was inactive.

For `CCN(CC)C(=O)N[C@H]1C[C@@H]2c3cccc4[nH]cc(c34)C[C@H]2N(C)C1`, the molecule was classed as inactive in experiment [1], in experiment [2], in experiment [4] and in [6].

As for `O=C(O)c1cc(Cl)ccc1Cl`, the call in experiment [1], in [7], in experiment [4], in experiment [3] and in experiment [6] was inactive.

As to `Cc1nnc2n1-c1sc(Br)cc1C(c1ccccc1Cl)=NC2`, the result in [1], in [7], in experiment [4], in experiment [3], in experiment [6] and in experiment [5] was inactive.

Turning to `ClCC(Br)CBr` (centres undefined), the molecule was classed as inactive in [1], in experiment [2], in experiment [4] and in experiment [6].

Turning to `O=C1NCN(c2ccccc2)C12CCN(CC1COc3ccccc3O1)CC2` (centres undefined), the molecule was classed as inactive in experiment [1], in experiment [2], in experiment [6] and in experiment [5].

Regarding `Cc1cc(C)cc(C(=O)OC2C[C@H]3CC[C@@H](C2)N3C)c1` (some centres undefined), the call in experiment [1], in experiment [2], in experiment [4] and in experiment [5] was inactive.

As to `CCCCCCCC(=O)Cl`, the call in experiment [1], in experiment [2], in [3], in [6] and in [5] was inactive.

As for `CCCCCCCCCCCCCCCCCC(=O)O`, the molecule was called inactive in [1], in [2], in experiment [4] and in [6].

Turning to `O=C(CCCN1CCC(n2c(=O)[nH]c3ccccc32)CC1)c1ccc(F)cc1`, the outcome in experiment [1], in experiment [2], in experiment [4] and in experiment [5] was inactive.

As to `C#CCOC(C(=O)OCCN(C)C)(c1ccccc1)c1ccccc1`, the molecule was called inactive in experiment [1], in experiment [2], in [4], in experiment [6] and in [5].

With `CCCCC(=O)Cl`, the call in experiment [1], in [7] and in experiment [4] was inactive.

Turning to `CC=C(CC)C(=O)NC(N)=O`, the call in experiment [1], in [2], in experiment [4], in experiment [6] and in experiment [5] was inactive.

For the molecule `Cl`, the result in experiment [1], in [2], in experiment [4], in [6], in [8] and in experiment [9] was inactive.

As for `COc1cc(CC(C)N)cc2c1OCO2` (centres undefined), the molecule was called inactive in [1], in experiment [7], in experiment [4], in experiment [3] and in experiment [5].

Consider `O=NN1CCCCC1`, for which the molecule was called inactive in [1], in experiment [7], in experiment [4], in [3] and in experiment [5].

As for `O=C(Cl)C(Cl)(Cl)Cl`, the molecule was classed as inactive in experiment [1], in experiment [7], in experiment [4], in experiment [6] and in experiment [5].

On to `c1ccc2c(c1)Sc1ccccc1N2CC1CN2CCC1CC2` (centres undefined), for which the outcome in experiment [1], in experiment [7] and in [6] was inactive. Also, in [4], the AC50 is 29.1 µM (active).

On to `[Cl-].[Cl-].[Cl-].[Fe+3]`, for which the result in experiment [1], in [2], in experiment [4], in experiment [6], in [8] and in experiment [9] was inactive.

With `Nc1ccccc1Cl`, the call in experiment [1], in experiment [7] and in experiment [4] was inactive.

In the case of `CCOC(=O)c1cn2nc(OP(=S)(OCC)OCC)cc2nc1C`, the result in [1], in [2], in [4], in experiment [6] and in experiment [5] was inactive.

As to `C[C@H]1[C@@H]2Cc3ccc(O)cc3[C@@]1(C)CCN2C`, the molecule was called inactive in experiment [1], in [3], in experiment [6] and in [5].

As for `Brc1ccccc1`, the molecule was called inactive in experiment [1], in [4] and in experiment [6].

For the molecule `c1ccc(C2(c3ccccc3)CC2C2=NCCN2)cc1` (centres undefined), the result in experiment [1], in experiment [4] and in experiment [6] was inactive.

Take `CNC(=O)Oc1ccccc1C(C)C`: the result in [1], in [7] and in experiment [5] was inactive.

Take `N[C@@H]1C[C@H]1c1ccccc1`: the outcome in experiment [10], in experiment [2], in experiment [7], in experiment [4] and in experiment [3] was inactive.

For the molecule `C[C@H](CN1CCOCC1)C(C(=O)N1CCCC1)(c1ccccc1)c1ccccc1`, the call in experiment [1] and in experiment [4] was inactive.

Turning to `O=S1(=O)OCCO1`, the molecule was classed as inactive in [1], in experiment [4], in experiment [3], in experiment [6] and in experiment [5].

With `CCC(=O)OC1(c2ccccc2)CCN(C)CC1`, the call in [1], in experiment [3] and in [6] was inactive.

With `CCCCC/C=C\C/C=C\C/C=C\C/C=C\CCCC(=O)NCC(=O)O`, the result in experiment [1], in [4], in [3], in [6] and in experiment [5] was inactive.

For the molecule `O=[N+]([O-])c1cc(Cl)c(Cl)c(Cl)c1`, the molecule was classed as inactive in experiment [1], in [7], in experiment [3] and in experiment [6].

For `CNC(=O)Oc1c(C(C)(C)C)cc(C)cc1C(C)(C)C`, in experiment [10], the outcome was inactive.

For orientation: AC50 means the concentration at which the activity in the assay is half-maximal.
